From PubChem BioAssay (NCI)
Compounds without any hit were thinned out: in the full panel of roughly 79,000, 15% have a hit. Activity calls are given as the source filed them. Cut-off read from the data, not from the text of the source: active = growth inhibition above about 70%; inactive = the rest.

Tests used:
[1] = NCI Yeast Anticancer Drug Screen. Data for the rad52 strain (AID 147);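 note: 0% = growth of vehicle-treated control cultures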; details: S. cerevisiae rad52 mutant growth inhibition, active compounds read high
Summary of the method: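 The repair-mutant yeast strain was incubated with compounds, then growth was read and inhibition derived relative to vehicle.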

[2] = NCI Yeast Anticancer Drug Screen. Data for the wt1 strain (AID 149);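 note: 0% = growth of vehicle-treated wt1 cultures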; details: S. cerevisiae wt1 strain (SPY 50644) growth inhibition, active compounds read high
Summary of the method: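 wt1 strain grown with compound or vehicle; inhibition taken from the growth difference.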

[3] = NCI Yeast Anticancer Drug Screen. Data for the rad50EPP+ strain (AID 151);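 note: 0% = growth of vehicle-treated control cultures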; details: S. cerevisiae rad50 mutant strain, active compounds read high
Summary of the method: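 Vehicle-normalised growth inhibition; rad50EPP+ yeast strain, altered in DNA damage repair, compound-treated.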

[4] = NCI Yeast Anticancer Drug Screen. Data for the mgt1 strain (AID 153); details: S. cerevisiae mgt1 mutant growth inhibition, active compounds read high
Summary of the method: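 Vehicle-normalized growth inhibition is determined in mgt1 yeast, a strain selected for a defined alteration in DNA repair or cell cycle control.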

[5] = NCI Yeast Anticancer Drug Screen. Data for the rad50 strain (AID 155);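 note: 0% = growth of vehicle-only cultures of the same strain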; details: S. cerevisiae rad50 strain growth inhibition, active compounds read high
Summary of the method: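 DNA repair mutant yeast, compound exposure, growth read-out; inhibition is taken relative to vehicle.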

[6] = NCI Yeast Anticancer Drug Screen. Data for the mec2-1 strain (AID 157); details: S. cerevisiae mec2-1 strain, active compounds read high
Summary of the method: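 Mutant yeast (mec2-1) grown with compound; growth inhibition relative to vehicle control reported.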

[7] = NCI Yeast Anticancer Drug Screen. Data for the rad14 strain (AID 159);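 note: 0% = growth of vehicle-treated control cultures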; details: S. cerevisiae rad14 strain growth inhibition, active compounds read high
Summary of the method: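 DNA repair-defective yeast, compound-exposed; % growth inhibition derived by comparison with vehicle-treated controls.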

[8] = NCI Yeast Anticancer Drug Screen. Data for the sgs1 mgt1 strain (AID 161);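 note: 0% = growth of cultures given vehicle only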; details: S. cerevisiae sgs1 mgt1 strain, active compounds read high
Summary of the method: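 Percent growth inhibition was derived by comparing compound-exposed mutant yeast with vehicle-exposed cultures. The strain carries alterations in DNA damage repair.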

[9] = NCI Yeast Anticancer Drug Screen. Data for the CLN2oe strain (AID 163);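 note: 0% = growth of vehicle-only control cultures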; details: S. cerevisiae CLN2oe strain, active compounds read high
Summary of the method: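 Compounds are applied to yeast harbouring a defined cell-cycle control change; reduced growth compared with vehicle-treated controls gives the value.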

[10] = NCI Yeast Anticancer Drug Screen. Data for the cln2 rad14 strain (AID 165);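 note: 0% = growth equal to vehicle treated cultures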; details: S. cerevisiae cln2 rad14 strain, active compounds read high
Summary of the method: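 Readout is yeast growth inhibition versus vehicle-treated controls, using a strain with cln2 and rad14 alterations exposed to compound.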

[11] = NCI Yeast Anticancer Drug Screen. Data for the bub3 strain (AID 167); details: S. cerevisiae bub3 mutant strain, active compounds read high
Summary of the method: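 In this screen, a yeast mutant lacking normal mitotic checkpoint function is challenged with compound. Relative growth versus vehicle gives the inhibition value.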

[12] = NCI Yeast Anticancer Drug Screen. Data for the wt2 strain (AID 169);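 note: 0% = growth of vehicle-treated yeast cultures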; details: S. cerevisiae wt2 strain growth inhibition, active compounds read high
Summary of the method: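 Against vehicle-treated controls, the growth of yeast exposed to each compound was compared, and the inhibition was recorded.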

[13] = NCI Yeast Anticancer Drug Screen. Data for the mlh1 strain (AID 171);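 note: 0% = growth of vehicle-treated control cultures of the same strain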; details: S. cerevisiae mlh1 strain growth inhibition, active compounds read high
Summary of the method: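 Measured: yeast growth. Reference: vehicle-treated controls. Organism: strain with a defined alteration affecting DNA damage repair or cell cycle control, treated with compound.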

[14] = NCI Yeast Anticancer Drug Screen. Data for the sgs1 strain (AID 173);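 note: 0% = growth of vehicle-only control cultures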; details: S. cerevisiae sgs1 mutant, active compounds read high
Summary of the method: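 Each compound was added to cultures of the altered yeast strain. Growth was recorded, and inhibition was derived by comparison with vehicle controls.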

[15] = NCI Yeast Anticancer Drug Screen. Data for the mlh1 rad18 strain (AID 175); details: S. cerevisiae mlh1 rad18 strain growth inhibition, active compounds read high
Summary of the method: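 Genetically defined yeast (DNA repair-deficient) exposed to compounds; growth inhibition determined relative to vehicle.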

[16] = NCI Yeast Anticancer Drug Screen. Data for the rad18 strain (AID 177); details: S. cerevisiae rad18 mutant growth inhibition, active compounds read high
Summary of the method: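 Vehicle-treated cultures served as the baseline for scoring compound-induced growth inhibition in DNA-repair-mutant yeast.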

[17] = at 5.0 µM (retest, dose inferred, filed as 0.5)
[18] = at 50.0 µM (retest, dose inferred, filed as 5.0)

Measured: growth inhibition

O=C1CCC(Cc2ccccc2)CN1 (stereo unspecified)
inactive: [1]; at 1.2 µM -1% | [1]; at 3.7 µM -1% | [1]; at 11.0 µM -2% | [1]; at 33.0 µM -3% | [1]; at 100.0 µM 0% | [2]; at 1.2 µM -3% | [2]; at 3.7 µM -2% | [2]; at 11.0 µM 1% | [2]; at 33.0 µM -2% | [2]; at 100.0 µM -1% | [3]; at 1.2 µM -1% | [3]; at 3.7 µM 0% | [3]; at 11.0 µM 12% | [3]; at 33.0 µM 25% | [3]; at 100.0 µM 42% | [4]; at 1.2 µM -1% | [4]; at 3.7 µM -5% | [4]; at 11.0 µM -1% | [4]; at 33.0 µM 68% | [5]; at 1.2 µM -1% | [5]; at 3.7 µM -2% | [5]; [17] 10% | [5]; at 11.0 µM -2% | [5]; at 33.0 µM -3% | [5]; [18] 7% | [5]; at 50.0 µM 7.1% | [5]; at 100.0 µM -1% | [6]; at 1.2 µM -1% | [6]; at 3.7 µM -1% | [6]; [17] -11% | [6]; at 11.0 µM 0% | [6]; at 33.0 µM -1% | [6]; [18] -3% | [6]; at 50.0 µM 19.7% | [6]; at 100.0 µM 3% | [7]; at 1.2 µM -2% | [7]; at 3.7 µM -1% | [7]; at 11.0 µM -2% | [7]; at 33.0 µM -1% | [7]; at 100.0 µM 1% | [8]; [17] 3% | [9]; at 1.2 µM -8% | [9]; at 3.7 µM -5% | [9]; at 11.0 µM 3% | [9]; at 33.0 µM -4% | [9]; at 100.0 µM -6% | [10]; [17] -2% | [10]; [18] 4% | [10]; at 50.0 µM 0.15% | [11]; at 1.2 µM -4% | [11]; at 3.7 µM -5% | [11]; [17] -11% | [11]; at 11.0 µM -5% | [11]; at 33.0 µM -7% | [11]; [18] -8% | [11]; at 50.0 µM 10.9% | [11]; at 100.0 µM -8% | [12]; at 1.2 µM -3% | [12]; at 3.7 µM 0% | [12]; at 11.0 µM 3% | [12]; at 33.0 µM 50% | [13]; at 1.2 µM -3% | [13]; at 3.7 µM -2% | [13]; at 11.0 µM 0% | [13]; at 33.0 µM 37% | [14]; at 1.2 µM 0% | [14]; at 3.7 µM 1% | [14]; at 11.0 µM 11% | [14]; at 33.0 µM 62% | [15]; [17] -9% | [15]; [18] 1% | [15]; at 50.0 µM 3.7% | [16]; at 1.2 µM 1% | [16]; at 3.7 µM -2% | [16]; at 11.0 µM 4% | [16]; at 33.0 µM 0% | [16]; at 100.0 µM 1%
active: [4]; at 100.0 µM 93% | [8]; [18] 80% | [8]; at 50.0 µM 81.5% | [12]; at 100.0 µM 92% | [13]; at 100.0 µM 90% | [14]; at 100.0 µM 93%

Cc1c(Cl)c(C)c(Cl)c(O)c1Cl
inactive: [1]; at 1.2 µM 17% | [1]; at 3.7 µM 7% | [1]; at 11.0 µM 28% | [2]; at 1.2 µM 11% | [2]; at 3.7 µM 9% | [2]; at 11.0 µM 13% | [3]; at 1.2 µM -21% | [3]; at 3.7 µM -9% | [3]; at 11.0 µM -6% | [4]; at 1.2 µM 18% | [4]; at 3.7 µM 7% | [4]; at 11.0 µM 56% | [5]; at 1.2 µM -14% | [5]; at 3.7 µM -21% | [5]; [17] 45% | [5]; at 11.0 µM -8% | [6]; at 1.2 µM -19% | [6]; at 3.7 µM 7% | [6]; [17] 51% | [6]; at 11.0 µM -7% | [7]; at 1.2 µM 5% | [7]; at 3.7 µM 6% | [7]; at 11.0 µM 11% | [8]; [17] 2% | [9]; at 1.2 µM 8% | [9]; at 3.7 µM -11% | [9]; at 11.0 µM 29% | [10]; [17] 32% | [11]; at 1.2 µM -17% | [11]; at 3.7 µM -2% | [11]; [17] 27% | [11]; at 11.0 µM 12% | [12]; at 1.2 µM -25% | [12]; at 3.7 µM -20% | [12]; at 11.0 µM 14% | [13]; at 1.2 µM 8% | [13]; at 3.7 µM -4% | [13]; at 11.0 µM 29% | [14]; at 1.2 µM 15% | [14]; at 3.7 µM 9% | [14]; at 11.0 µM 34% | [15]; [17] 33% | [16]; at 1.2 µM -26% | [16]; at 3.7 µM -4% | [16]; at 11.0 µM -25% | [16]; at 33.0 µM 65%
active: [1]; at 33.0 µM 79% | [1]; at 100.0 µM 98% | [2]; at 33.0 µM 80% | [2]; at 100.0 µM 98% | [3]; at 33.0 µM 75% | [3]; at 100.0 µM 93% | [4]; at 33.0 µM 98% | [4]; at 100.0 µM 98% | [5]; at 33.0 µM 92% | [5]; [18] 95% | [5]; at 50.0 µM 92.9% | [5]; at 100.0 µM 98% | [6]; at 33.0 µM 79% | [6]; [18] 96% | [6]; at 50.0 µM 93.2% | [6]; at 100.0 µM 99% | [7]; at 33.0 µM 95% | [7]; at 100.0 µM 99% | [8]; [18] 99% | [8]; at 50.0 µM 90.8% | [9]; at 33.0 µM 88% | [9]; at 100.0 µM 99% | [10]; [18] 100% | [10]; at 50.0 µM 93% | [11]; at 33.0 µM 76% | [11]; [18] 100% | [11]; at 50.0 µM 93% | [11]; at 100.0 µM 100% | [12]; at 33.0 µM 92% | [12]; at 100.0 µM 99% | [13]; at 33.0 µM 91% | [13]; at 100.0 µM 99% | [14]; at 33.0 µM 95% | [14]; at 100.0 µM 99% | [15]; [18] 97% | [15]; at 50.0 µM 72.2% | [16]; at 100.0 µM 97%
